Measured values from the supplement of paper PMC12669032.

System: Akkermansia muciniphila
Assay: growth AUC relative to DMSO control (median of replicates) (fraction); higher = more growth (less inhibition), active = hit call of the paper
Conditions: 20 µM; 24 h;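 active = AUC reduced over 20% with Padj below 0.05 in at least 2 of 3 replicates; inactive = otherwise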
In short: (§1)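 Gut bacterial monocultures in mGAM were treated with 20 µM compound (1% DMSO) and grown anaerobically at 37 °C in round-bottom 96-well plates from OD600 0.05. OD600 was read hourly for 24 h, with the minimum OD set to 0. Area under the growth curve was normalised to the plate median of solvent-only wells, or to row and column medians on the industrial chemical plate. Each value is the median of three biological replicates, each grown on a separate day.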

Growth AUC, inactive:
S=C([S-])NCCNC(=S)[S-].[Mn+2] 0.999
COc1ccc(Cl)c(Cl)c1Cl 0.963
CCCCOC(=O)C(C)Oc1ccc(Oc2ccc(C(F)(F)F)cn2)cc1 (stereo not drawn) 1.13
CCCCOCN(C(=O)CS(=O)(=O)[O-])c1c(CC)cccc1CC.[Na+] 0.979
CC(C)OC(=O)N[C@H](C(=O)N[C@H](C)c1nc2ccc(F)cc2s1)C(C)C 1.17
COc1ccc(Oc2ccc(NC(=O)N(C)C)cc2)cc1 0.887
CCCCOCCOC(=O)COc1nc(Cl)c(Cl)cc1Cl 1.02
CCSC(=O)N(CC(C)C)CC(C)C 0.967
C#CC(C)N(C)C(=O)Nc1ccc(Cl)cc1 (stereo not drawn) 0.974
O=S(=O)(Oc1ccc(Cl)cc1)c1ccccc1 0.785
CC(C)c1nn(C(=O)NC(C)(C)C)c(=O)n1N 0.95
COC(=O)c1ccc(I)cc1S(=O)(=O)[N-]C(=O)Nc1nc(C)nc(OC)n1.[Na+] 1.25
C=O 0.996
O=C1NCC[n+]2ccccc21.[Br-] 1.13
CCCCOCCOCCOCc1cc2c(cc1CCC)OCO2 0.968
Cc1ccc(C)c(O)c1 0.958
CCNc1nc(N)[nH]c(=O)n1 1.01
O.O=C(Nc1ccc(Cl)c(Cl)c1)Nc1cc(Cl)ccc1Oc1ccc(Cl)cc1S(=O)(=O)[O-].[Na+] 1.16
O=c1cc(Cl)[nH]nc1-c1ccccc1 0.833
CCNC(=O)[C@@H](C)OC(=O)Nc1ccccc1 0.912
Cc1c(C(=O)c2c[nH]n(C)c2=O)ccc(S(C)(=O)=O)c1C1=NOCC1 0.937
NC(=S)Nc1cccc2ccccc12 0.997
c1cc2ccc3ccc4ccc5cccc6c(c1)c2c3c4c56 0.936
CCc1cccc(CC)c1N(COC)C(=O)CS(=O)(=O)[O-].[Na+] 1.02
CN(C)c1ccc(N=NS(=O)(=O)[O-])cc1.[Na+] 1.03
CCc1cc(C(=O)O)cc(CC)c1C1C(=O)N2CCOCCN2C1=O 1.02
FC(F)(F)C(=NOCC1OCCO1)c1ccc(Cl)cc1 1.16
Cc1nn(C)c(OCC(=O)c2ccccc2)c1C(=O)c1ccc(Cl)cc1Cl 1.04
C=CCO/N=C(\CCC)C1=C([O-])CC(C)(C)C(C(=O)OC)C1=O.[Na+] (stereo not drawn) 1.2
COC(=O)C(C)Oc1ccc(Cl)cc1Cl (stereo not drawn) 0.964
COc1cc(OC)nc(NC(=O)NS(=O)(=O)Nc2ccccc2C(=O)C2CC2)n1 0.985
O=C(Nc1ccc(O)cc1-c1ccc(Cl)cc1)c1cccnc1Cl 0.889
S=C([S-])NCCNC(=S)[S-].[Zn+2] 1.16
COC(=O)COc1ccc(Cl)cc1C 0.917
ClC=C(c1ccc(Cl)cc1)c1ccc(Cl)cc1 1.05
CCCOc1nc2ccc(I)cc2c(=O)n1CCC 0.956
C#CCN(C)c1c(C#N)cnn1-c1nn2c(c1Cl)CCCC2 0.903
COC(=O)c1ccccc1S(=O)(=O)NC(=O)Nc1nc(OC(F)F)cc(OC(F)F)n1 0.91

Growth AUC, active:
Oc1c(Cl)cc(Cl)c(Cl)c1Cc1c(O)c(Cl)cc(Cl)c1Cl 0.193

System: Bacteroides caccae
Assay: as above
Conditions: 20 µM; 24 h
In short: as §1

Growth AUC, active:
Oc1c(Cl)cc(Cl)c(Cl)c1Cc1c(O)c(Cl)cc(Cl)c1Cl 0.0131

Growth AUC, inactive:
S=C([S-])NCCNC(=S)[S-].[Mn+2] 1.01
COc1ccc(Cl)c(Cl)c1Cl 1.03
CCCCOC(=O)C(C)Oc1ccc(Oc2ccc(C(F)(F)F)cn2)cc1 (stereo not drawn) 1.01
CCCCOCN(C(=O)CS(=O)(=O)[O-])c1c(CC)cccc1CC.[Na+] 0.997
CC(C)OC(=O)N[C@H](C(=O)N[C@H](C)c1nc2ccc(F)cc2s1)C(C)C 0.963
COc1ccc(Oc2ccc(NC(=O)N(C)C)cc2)cc1 1
CCCCOCCOC(=O)COc1nc(Cl)c(Cl)cc1Cl 0.954
CCSC(=O)N(CC(C)C)CC(C)C 1.05
C#CC(C)N(C)C(=O)Nc1ccc(Cl)cc1 (stereo not drawn) 0.995
O=S(=O)(Oc1ccc(Cl)cc1)c1ccccc1 0.959
CC(C)c1nn(C(=O)NC(C)(C)C)c(=O)n1N 1.04
COC(=O)c1ccc(I)cc1S(=O)(=O)[N-]C(=O)Nc1nc(C)nc(OC)n1.[Na+] 0.901
C=O 1.01
O=C1NCC[n+]2ccccc21.[Br-] 0.985
CCCCOCCOCCOCc1cc2c(cc1CCC)OCO2 0.968
Cc1ccc(C)c(O)c1 1.02
CCNc1nc(N)[nH]c(=O)n1 1.01
O.O=C(Nc1ccc(Cl)c(Cl)c1)Nc1cc(Cl)ccc1Oc1ccc(Cl)cc1S(=O)(=O)[O-].[Na+] 0.906
O=c1cc(Cl)[nH]nc1-c1ccccc1 1.01
CCNC(=O)[C@@H](C)OC(=O)Nc1ccccc1 0.991
Cc1c(C(=O)c2c[nH]n(C)c2=O)ccc(S(C)(=O)=O)c1C1=NOCC1 1.03
NC(=S)Nc1cccc2ccccc12 0.892
c1cc2ccc3ccc4ccc5cccc6c(c1)c2c3c4c56 1
CCc1cccc(CC)c1N(COC)C(=O)CS(=O)(=O)[O-].[Na+] 0.953
CN(C)c1ccc(N=NS(=O)(=O)[O-])cc1.[Na+] 1.02
CCc1cc(C(=O)O)cc(CC)c1C1C(=O)N2CCOCCN2C1=O 1.04
FC(F)(F)C(=NOCC1OCCO1)c1ccc(Cl)cc1 0.948
Cc1nn(C)c(OCC(=O)c2ccccc2)c1C(=O)c1ccc(Cl)cc1Cl 0.955
C=CCO/N=C(\CCC)C1=C([O-])CC(C)(C)C(C(=O)OC)C1=O.[Na+] (stereo not drawn) 1
COC(=O)C(C)Oc1ccc(Cl)cc1Cl (stereo not drawn) 1.05
COc1cc(OC)nc(NC(=O)NS(=O)(=O)Nc2ccccc2C(=O)C2CC2)n1 0.988
O=C(Nc1ccc(O)cc1-c1ccc(Cl)cc1)c1cccnc1Cl 1.02
S=C([S-])NCCNC(=S)[S-].[Zn+2] 1.05
COC(=O)COc1ccc(Cl)cc1C 1.04
ClC=C(c1ccc(Cl)cc1)c1ccc(Cl)cc1 0.896
CCCOc1nc2ccc(I)cc2c(=O)n1CCC 0.995
C#CCN(C)c1c(C#N)cnn1-c1nn2c(c1Cl)CCCC2 0.935
COC(=O)c1ccccc1S(=O)(=O)NC(=O)Nc1nc(OC(F)F)cc(OC(F)F)n1 1
